# Compounds with a hit are over-represented: about 2.2% of the library has one in this group of screens.
# SMARCA2 activ = increases SMARCA2 function in MMTV reporter cells | MG213 cells, MMTV-luciferase reporter, dexamethasone, overnight | activation, % at 9.1 µM | actives 1% (n = 370,000) | AID 652017; in the data active = activation above about 7.8%;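 note: 0% = vehicle wells and 100% = reference activator wells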
# HIF act = HIF pathway transcriptional activation. activation, % at 7.5 µM (by protocol). actives 0.32% (n = 300,000). U2OS HRE-luciferase reporter, luminescence; normalized: DMSO 0%, desferrioxamine 100%. AID 1910;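 active = mean activation of at least 10% of the iron chelator positive control signal, with at least half of replicates also reaching 10%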
# Hsp70 act = transcriptional activators of Hsp70 | HeLa Hsp70 promoter luciferase reporter, luminescence; scaled: vehicle 0, proteasome-inhibitor control 100% | activation, % at 10 µM | actives 0.04% (n = 200,000) | AID 1203;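 active = activation above the mean across all tested compounds plus 3 SD, cutoff set per campaign, cut at about 5.5% in these data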;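 note: 100% = MG132 at 30 µM as the positive control and 0% = DMSO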
# GAA850 FXN act = increases GAA850 frataxin promoter reporter activity | HEK293 lucGAA850 FXN promoter luciferase reporter, 24 h; percent of 10 µM SAHA response | activation, % at 6 µM | actives 0.56% (n = 360,000);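 active = activation above the average of all compounds screened plus 3 SD, cutoff fixed separately per campaign, cut at about 7.5% in these data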;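 note: 0% = DMSO wells and 100% = 10 µM SAHA wells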
# GalR3 antagonist = antagonists of human GalR3 | HEK293 GalR3-CNG cAMP membrane potential fluorescence; galR3 body fused to GalR1 C-terminus | AID 651719 | O60755 | inhibition, % at 3 µM | actives 0.44% (n = 360,000);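 active = inhibition above the screen-wide average plus 3 SD, cut at about 13% in these data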;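 note: forskolin and galanin both at EC90 stimulate the cells; cAMP rise reported by CNG channel membrane potential dye signal; 0% = forskolin plus galanin with DMSO and 100% = forskolin alone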
# Target sequence (O60755 1-299 limits assumed): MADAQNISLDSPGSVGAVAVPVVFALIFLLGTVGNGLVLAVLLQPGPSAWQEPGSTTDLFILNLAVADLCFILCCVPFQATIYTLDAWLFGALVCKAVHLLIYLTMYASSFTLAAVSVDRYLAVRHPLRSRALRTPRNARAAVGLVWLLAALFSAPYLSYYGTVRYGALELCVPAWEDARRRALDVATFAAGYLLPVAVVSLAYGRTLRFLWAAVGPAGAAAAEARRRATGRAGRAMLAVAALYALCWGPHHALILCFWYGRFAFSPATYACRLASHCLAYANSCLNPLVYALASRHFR
# SMARCA2 act conf = confirmation of SMARCA2 (BRM) function activators; shares compounds with SMARCA2 activ; MG213 cells, MMTV-luciferase with dexamethasone, luminescence, overnight; MG213 cells expressing E1A, Rb sequestered; DMSO wells 0%, reference activator 100%; activation, % at 9.1 µM; actives 30% (n = 3,500);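 active = activation above its plate's cutoff, the mean activation of tested wells plus 3 SD, cut at about 7.9% in these data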
# VP16 Luc act = activates GAL4-VP16 luciferase, flagging SMARCA2 activator hits; activation, % at 9.1 µM; actives 41% (n = 3,500); HEK293 GAL4-VP16 pG5luc reporter, luciferase luminescence; scaled: DMSO wells 0%, SAHA wells 100%; shares compounds with SMARCA2 activ;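 active = activation above the solvent-only control well mean plus 3 SD, averaged across control plates, cut at about 5.2% in these data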
# The depositor's hits bear a star; . = no result shown.
SMILES,SMARCA2 activ,HIF act,Hsp70 act,GAA850 FXN act,GalR3 antagonist,SMARCA2 act conf,VP16 Luc act
CC(=Nc1ccc(Cl)cc1N)c1c(O)cc(C)oc1=O,9.0*,.,.,.,-1.6,5.4,15.0*
CCOc1ccc(-n2c(SCC(=O)Nc3ccc(S(=O)(=O)Nc4nccs4)cc3)nnc2-c2ccc(C(C)(C)C)cc2)cc1,-0.4,.,.,.,.,.,.
COc1ccc(Nc2cc(C(=O)NCCCN3CCOCC3)c3ccccc3n2)cc1OC,9.8*,0.9,0.3,-3.4,-3.5,1.2,1.0
Cc1ccc(S(=O)(=O)Nc2nc3ccccc3nc2NCc2ccco2)cc1,8.7*,3.2,-0.1,5.5,-2.3,21.8*,19.0*
O=C(CCl)Oc1ccc2occ(C(=O)c3cccs3)c2c1,8.6*,3.4,-0.1,-1.1,-4.7,4.2,6.5*
COc1ccc(CNS(=O)(=O)c2cc3c(cc2Br)CC(C)N3C(C)=O)cc1 (stereo not given),1.4,.,.,.,.,.,.
Cc1ccc(C(=O)N/N=C/c2ccc3c(c2)OCO3)o1,6.2,2.4,0.3,6.9,-4.0,.,.
O=C(Nc1ccccc1Cl)c1ccn[nH]1,8.2*,1.1,0.0,2.4,-2.2,3.0,1.6
CCCC(=O)NC(c1cccc([N+](=O)[O-])c1)c1ccc2cccnc2c1O (stereo not given),-7.2,.,.,-5.2,-5.0,.,.
CC1CCCN(C(=O)COC(=O)c2ccc3[nH]c4c(c3c2)CCCC4)C1 (stereo not given),8.1*,2.6,.,3.6,-2.9,3.9,3.7
FC(F)(F)c1cnc(Oc2cccc3ccccc23)c(Cl)c1,-3.7,0.6,-0.5,1.5,0.1,.,.
Cn1cc(CC(=O)N2CCN(c3ccccc3F)CC2)c2ccccc21,-1.8,0.1,-0.2,1.9,-2.4,.,.
C/C(=N\NC(=O)c1ccccc1Cl)c1ccccn1,0.4,-0.4,.,-1.5,-12.7,.,.
Cc1ccc(N/C=C/C(=O)c2ccc(C)cc2)cc1,7.0,2.5,0.1,6.1,-2.2,.,.
CC(C)C(=O)NC(c1ccc([N+](=O)[O-])cc1)c1c(O)ccc2ccccc12 (stereo not given),-4.0,-0.5,-0.5,-7.6,-7.2,.,.
COc1ccccc1-c1nc(=S)c(C(C)=O)c(C)[nH]1,12.4*,-0.9,.,1.5,-2.4,-1.4,1.6
Cc1c[nH]c2cccc(-c3c(Cl)cccc3Cl)c12,5.0,.,.,.,.,.,.
Cn1cnc([N+](=O)[O-])c1S(=O)(=O)Oc1ccccc1,20.3*,.,.,0.2,4.1,-13.5,6.3*
O=C(Nc1ccc(C(F)(F)F)cc1)OC1CCC12CCC(c1ccccc1)CC2 (stereo not given),-2.2,.,.,.,.,.,.
CCC(C)(C)C1CCC(=NNC(=S)Nc2ccccc2)CC1 (stereo not given),8.9*,2.4,-0.3,6.4,4.6,-0.2,1.5
c1ccc(-c2c[nH]c3cccc(-c4cc5ccccc5o4)c23)cc1,-2.6,.,.,.,.,.,.
Fc1ccc(Oc2nc(-c3ccccn3)nc3ccccc23)cc1,9.0*,2.1,.,4.6,-7.3,-4.6,2.7
O=C(Nc1ccc2c(c1)OCO2)N1CCN(Cc2ccco2)CC1,10.7*,0.5,-0.1,7.0,-5.3,-0.4,12.2*
CCOc1ccc(N=C(C)C2=C(O)c3ccccc3C2=O)cc1,18.8*,0.9,.,3.3,-2.5,8.5*,11.6*
COc1cc(/C=N/n2cnnc2)ccc1OCc1ccccc1,8.1*,2.2,-0.1,5.9,12.0,5.2,0.1
SMILES,SMARCA2 activ,HIF act,Hsp70 act,GAA850 FXN act,GalR3 antagonist,SMARCA2 act conf,VP16 Luc act
O=C(Cc1ccccc1)N(c1ccc(F)cc1)C1C=CS(=O)(=O)C1 (stereo not given),9.9*,-0.7,-0.4,-1.5,-2.3,-2.3,0.5
O=C(CCc1ccccc1)N[C@H]1[C@H](OC(=O)c2ccco2)CCC[C@]12C(=O)N(Cc1ccccc1)c1ccccc12,-2.8,.,.,.,.,.,.
COc1ccc(-c2nnc(SCC(=O)NN=C/C=C\c3ccco3)n2-c2ccc(OC)cc2)cc1,-1.6,.,.,.,.,.,.
Cc1ccc(O)c(N=CC2=C(O)c3ccccc3C2=O)c1,8.4*,5.6,-0.1,3.9,-0.8,18.8*,13.7*
COc1cc2c(c(OC)c1)C(=O)O[C@H](C)C[C@@H]1O[C@H]1CCCCC(=O)C2,-6.5,.,.,.,.,.,.
Cc1c(F)cccc1NS(=O)(=O)c1ccccc1C#N,9.2*,-0.5,0.0,-0.2,-9.9,-3.3,0.5
COc1cccc2sc(Nc3nnc(-c4ccccc4Cl)o3)nc12,8.8*,0.4,0.5,-4.0,1.7,5.8,2.3
CNc1cncc(-c2ccc(F)cc2F)n1,10.3*,.,.,2.0,-5.6,0.1,1.0
CCN1CCN(c2ccc(S(=O)(=O)N3CCOCC3)cc2NC(=O)/C=C/c2ccc(C)cc2)CC1,1.4,-0.5,.,-3.1,-1.7,.,.
CC(=O)Nc1ccc2nc(-c3ccccc3)cn2c1,8.8*,1.2,0.1,7.2,-3.9,9.4*,7.6*
O=C(COc1ccc(Cl)cc1)NCC(=O)N1CCC2(CC1)NCCc1[nH]cnc12,9.7*,-0.1,.,-1.1,-1.4,2.5,1.5
C[C@@H]1O[C@@H](OC[C@H]2O[C@@H](Oc3c(-c4ccc(O)c(O)c4)oc4cc(O)cc(O)c4c3=O)[C@H](O)[C@@H](O)[C@@H]2O)[C@H](O)[C@H](O)[C@H]1O,8.2*,-0.3,-0.1,-0.5,.,0.3,1.8
CC(=O)C1=C(C)N(Cc2ccc(Br)cc2)C(=S)NC1c1ccc(F)cc1 (stereo not given),-6.4,.,.,.,-6.4,.,.
COc1ccc(Cn2cc(COC(=O)NCCc3c[nH]c4ccccc34)nn2)cc1,-1.8,.,.,.,.,.,.
O=C1c2cccc3cccc(c23)C(=O)N1c1cccnc1,8.5*,-0.5,0.0,0.8,-2.0,-0.7,1.1
CC(=O)C1(C(=O)NCc2ccccc2)CC(c2ccccc2C(F)(F)F)=NO1 (stereo not given),1.9,.,.,.,.,.,.
CCC(C)N(C(=O)CNc1nnnn1-c1ccccc1)C(C)CC (stereo not given),-6.3,.,.,.,.,.,.
COc1ccc(-n2c(SCC(=O)c3ccc4ccccc4c3)nnc2-c2ccccc2)cc1,-4.0,.,.,.,.,.,.
c1cnc2ncc3sccc3c2c1,-1.6,-0.2,-0.2,-1.0,-2.3,.,.
N#Cc1ccc(S(=O)(=O)N2CCCc3nc(-c4ccccc4)ccc32)cc1,-0.7,.,.,.,-8.1,.,.
Cc1ccc(NS(=O)(=O)c2c(C)nc3sccn3c2=O)cc1C,9.6*,-0.3,.,1.7,-6.7,-2.6,-1.1
COc1ccc2c(c1OC)C(=O)N1c3ccccc3COC21 (stereo not given),8.2*,2.3,-0.1,4.9,-6.2,8.9*,9.3*
COCc1cn(-c2ccc3c(c2)[C@@]2(CC(=O)N(C)C2c2ccccc2)C(=O)N3CC(C)C)nn1 (stereo not given in full),-0.2,.,.,.,.,.,.
O[C@H](COc1ccc(OC(F)(F)F)cc1)CN1CCC(C(O)(c2ccccc2)c2ccccc2)CC1,-3.1,.,.,.,.,.,.

# Compound activity: PubChem, several laboratories
